SARS PLP yeast: qHTS of Yeast-based Assay for SARS-CoV PLP; Potency, µM (titrated, usually from 32.9 µM), for inactives: at the highest dose activity, positive = growth rescue, actives largely listed as activators; AID 485353, 2010; S. cerevisiae expressing SARS-CoV PLpro, growth rescue; 330,000 tested, 0.19% active; calls by dose curve; further: 0% is about no effect; nearly all actives have a fitted effect of over 55% in size
RE007 growth inh: qHTS Assay for Inhibitors of the HIV-1 protein Vpr | 360,000 tested, 0.21% active | Potency, µM (highest dose often 92.2 µM), for inactives: top-dose activity change, negative = less growth, usual class: inhibitors | S. pombe RE007 Vpr strain, BacTiter-Glo ATP luminescence, 24 h; active means well fitted falling curve with a large enough effect; inconclusive means small, poorly fitted or top-dose-only effect; inactive means no such curve, though single readings can be large or run the other way; further: on the % scale 0 is the no-effect control and ±100 the full control effect; nearly all actives have a fitted effect of over 50% in size
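Fission yeast strain RE007, carrying one chromosomally integrated HIV-1 vpr copy, was seeded at OD 0.01 in PMG+AL medium with 23 nL pinned compound. After 24 h at 30 °C and 99% humidity, viability was read by BacTiter-Glo luminescence.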
NS1 inh: qHTS Assay for Inhibitors of Influenza NS1 Protein Function | Potency, µM (series often up to 46.1 µM), without a hit: at the highest dose activity, positive = more growth | 270,000 tested, 0.4% active; calls by dose curve; further: actives are rising curves; nearly all actives have a fitted effect of over 50% in size
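Read-out: OD600 growth recovery of NS1-expressing budding yeast. Cells grown overnight at 30C in -URA glucose medium, washed, resuspended and diluted 1:100 in 2% galactose assay medium, pH 6.0. Same strain lacking NS1 served as positive control.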
TbPYK inhibitor: qHTS of Trypanosoma Brucei Inhibitors. Potency, µM (doses to about 76.8 µM), inactives show at the highest dose activity, negative = inhibition, most hits filed as inhibitors. 410,000 tested, 0.12% active. TbPYK enzyme, Kinase-Glo Plus ATP luminescence, 45 min. pyruvate kinase (Trypanosoma brucei), Q57TT1; further: on the % scale 0 is the no-effect control and ±100 the full control effect; nearly all actives have a fitted effect of over 50% in size
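Activity of T. brucei pyruvate kinase was followed by Kinase-Glo Plus luminescence after the enzyme reacted 45 min at room temperature with 130 uM ADP (final) and substrate. Test compounds were added before ADP at multiple concentrations.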
Sm TGR inh: qHTS Assay for the Inhibitors of Schistosoma Mansoni Peroxiredoxins; Schistosoma mansoni thioredoxin glutathione reductase (TGR), Q962Y6; purified TGR, DTNB reduction, TNB absorbance 405 nm; Potency, µM (titrated, usually from 114 µM), without a hit: at the highest dose activity change, negative = inhibition, hits mostly inhibitors; 360,000 tested, 3% active; AID 485364, 2010; further: on the % scale 0 is the no-effect control and ±100 the full control effect; nearly all actives have a fitted effect of over 60% in size
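Kinetic colorimetric format: TGR-catalysed, NADPH-driven DTNB reduction monitored via TNB absorbance. Enzyme dispensed at 20 nM; compound exposure 15 min at room temperature before reaction start.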
LmPK inhibitor: qHTS Assay for Inhibitors of Leishmania Mexicana Pyruvate Kinase (LmPK). 290,000 tested, 0.37% active. Potency, µM (top dose mostly 57.5 µM), for inactives: at the highest dose activity change, negative = inhibition, actives largely listed as inhibitors. AID 1721, 2009. Q27686. purified LmPK, Kinase-Glo ATP luminescence, 1 h; further: on the % scale 0 is the no-effect control and ±100 the full control effect
Target sequence (Q27686 whole entry, looked up): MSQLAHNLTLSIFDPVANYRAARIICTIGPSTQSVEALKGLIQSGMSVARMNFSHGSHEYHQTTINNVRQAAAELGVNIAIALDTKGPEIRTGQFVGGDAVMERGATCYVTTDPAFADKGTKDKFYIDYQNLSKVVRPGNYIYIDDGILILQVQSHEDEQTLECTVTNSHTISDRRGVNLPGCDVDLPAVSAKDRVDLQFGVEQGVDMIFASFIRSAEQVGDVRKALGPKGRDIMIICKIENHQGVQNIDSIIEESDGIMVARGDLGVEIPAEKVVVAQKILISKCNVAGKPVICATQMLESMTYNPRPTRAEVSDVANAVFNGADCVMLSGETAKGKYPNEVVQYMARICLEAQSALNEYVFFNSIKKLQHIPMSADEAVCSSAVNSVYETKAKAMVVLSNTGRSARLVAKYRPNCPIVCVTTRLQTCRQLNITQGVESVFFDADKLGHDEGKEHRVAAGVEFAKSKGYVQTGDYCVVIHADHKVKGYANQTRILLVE
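Screened at intermediate enzyme activity to detect both inhibitors and activators: LmPK at 0.1 nM, with a 0.5 nM enzyme column as activation reference. PEP 0.5 mM, ADP 0.1 mM; ATP detected by luminescence after 1 h.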
Starred values were filed as active, the others as inactive; u = inconclusive; x = no result given; [ ] = another dose, or the depositor's remark. Hits are enriched below; roughly 3.3% of the tested compounds scored in any of these assays. Unless noted, the call rests on the fitted dose curve; in most records, active means well fitted curve in the direction sought with a large enough effect; inconclusive means small, poorly fitted or top-dose-only effect, or another doubt; inactive means no such curve, though single readings can be large; an effect the other way counts as inactive or inconclusive. Potency means the concentration at half of the fitted maximal effect.

SMILES	SARS PLP yeast	RE007 growth inh	NS1 inh	TbPYK inhibitor	Sm TGR inh	LmPK inhibitor
NC(N)=NS(=O)(=O)c1ccc(NC(=S)NC(=O)/C=C/c2ccco2)cc1	-5.5%	-11.7%	12.4%	-5.0%	-35.5%	2.9%
Cn1cc(S(=O)(=O)N2CCCCCC2)cc1C(=O)N1CCN(c2cccc(Cl)c2)CC1	x	x	x	-11.5%	-0.5%	x
COc1ccc(-c2cc(C(=O)Nc3ccn(Cc4ccc(C)cc4)n3)no2)cc1OC	x	x	x	1.6%	6.5%	x
COC(=O)C1=C(C)N(c2ccc(C)c(C)c2)/C(=C/c2ccco2)C1=O	2.8%	-4.3%	x	0.6%	35.5µM*	8.8%
Cc1c(C)c(C)c(CC2(C)CSC2)c(CC2(C)CSC2)c1C	x	x	-6.6%	x	x	x
COC(=O)C1=C(C)N(Cc2ccco2)C(=O)/C1=C\c1ccc([N+](=O)[O-])cc1	-6.4%	4.5%	0.0%	u	7.94µM*	8.1%
Cc1ccccc1NC(=O)c1sc2nc(-c3ccncc3)ccc2c1N	x	x	x	-7.1%	6.0%	x
N[C@@H](CSCc1ccccc1)C(=O)O	x	x	4.5%	x	x	x
Cn1c(=O)c2c(SCc3ccccc3)nc(-c3ccco3)nc2n(C)c1=O	4.7%	x	1.0%	x	-12.2%	4.9%
N#C/C(=C\Nc1ccccn1)C(=O)c1ccco1	x	x	2.8%	x	x	x
O=C(c1ccc(S(=O)(=O)Cc2cc(F)ccc2F)c([N+](=O)[O-])c1)N1CCCC1	-13.3%	-15.3%	x	2.9%	u	2.9%
Nc1c(C(=O)Nc2ccc(Cl)c(C(F)(F)F)c2)sc2nc(-c3ccncc3)ccc12	x	x	x	-7.8%	0.0%	x
CCOC(=O)c1cc(-c2ccc(C)cc2)nn1Cc1ccccc1	x	x	x	12.4%	0.3%	x
Cc1ccc(C(=O)N[C@@H](C)CN2C3=NC[C@@H](Cc4ccccc4)N3C[C@H]2Cc2ccc(O)cc2)cc1Br	-0.2%	9.3%	3.5%	-17.2%	50.1µM*	-1.8%
O=C(NCCc1ccccc1)c1ccc(CS(=O)(=O)Cc2ccccc2Cl)o1	x	x	x	-1.7%	50.1µM*	x
Cc1ccc(S(=O)(=O)CCC(=O)Nc2ccccc2C)cc1	1.6%	15.8%	-9.5%	0.1%	39.8µM*	1.7%
O=C(/C=C/c1ccc(F)cc1)N1CCCN(C(=O)/C=C/c2ccc(F)cc2)CC1	11.4%	4.2%	-8.0%	5.0%	-2.0%	9.2%
CCOc1ccc(CCNC(=O)c2cc(C)nc3c2c(C)nn3-c2cccc(F)c2)cc1	x	x	x	-0.1%	1.4%	x
O=C(Cn1ncc(Cl)c(Cl)c1=O)Nc1ccc2c(c1)OCO2	-18.5%	-10.1%	x	3.6%	44.7µM*	x
CCOC(=O)NC1(Nc2ccc(C)cc2)Oc2ccccc2O1	1.4%	-14.3%	10.5%	u	39.8µM*	4.0%
O=C(/C=C/c1ccco1)c1ccc(NC(=O)C23CC4CC(CC(C4)C2)C3)cc1	-16.2%	-13.3%	u	u	10µM*	1.8%
CC#CCN1c2ccccc2[C@]23C[C@@H](C(=O)OC)N(C(=O)COCc4ccccc4)C2=NC(C(=O)OC)=C(C(=O)OC)[C@H]13	x	x	x	x	x	-1.5%[11.5 µM]
CN(C)CCC=C1c2ccccc2CCc2ccccc21	-41.0%	10.3%[18.4 µM]	-5.9%	3.2%	7.08µM*	1.8%
Cc1cccc(NC(=S)NC(=O)/C=C/c2ccco2)c1	-1.3%	-27.5%	14.5%	-1.6%	x	-0.6%
CCN1CCOC(=O)C1CC(=O)Nc1ccc(C(C)=O)cc1 (stereo unspecified)	x	x	x	-1.5%	22.4µM*	x
SMILES	SARS PLP yeast	RE007 growth inh	NS1 inh	TbPYK inhibitor	Sm TGR inh	LmPK inhibitor
O=C(CCCn1c(=S)[nH]c2ccc(Br)cc2c1=O)NCC1CCCO1 (stereo unspecified)	u	-9.7%	1.78µM*	-2.1%	7.4%	-16.4%
COC(=O)c1ccc(Cl)cc1NC(=O)N1CC=C(c2c[nH]c3ccccc23)CC1	x	x	x	3.7%[15.4 µM]	-22.0%	x
CCCn1nc(NC(=O)c2ccco2)c2cc3cc(C)ccc3nc21	-2.6%	-7.0%	-2.8%	-0.3%	11.2µM*	-0.4%
C=CCNc1oc(-c2ccco2)nc1S(=O)(=O)c1ccccc1	2.3%	17.4%	-13.9%	-3.8%	12.6µM*	-3.6%
O=C1CC[C@H](NC(=O)c2ccccc2)C(=O)N1	x	x	5.6%	x	x	x
COc1cccc(-c2nc(SCC(=O)NC3CCCC3)c(-c3ccccc3)[nH]2)c1	x	x	x	-1.4%	7.9%	x
CCC1CN(C(=O)N2CCC(C(=O)NCCc3ccccc3Cl)CC2)c2cc(C)ccc2O1 (stereo unspecified)	x	x	x	5.6%	13.9%	x
O=C(CN1CCN(c2ccc([N+](=O)[O-])cc2)CC1)c1ccccc1	-0.2%	-10.0%	-1.4%	-2.5%	11.2µM*	8.6%
O=C(NCc1ccco1)c1ccccc1F	-1.2%	12.7%	1.2%	10.3%	44.7µM*	1.8%
COc1cccc(-c2nc(CS(=O)(=O)CC(=O)N3CCN(c4ccccn4)CC3)c(C)o2)c1	2.7%	-1.4%	-73.1%	3.4%	50.1µM*	4.1%
O=C(OCc1cc(=O)n2nc(-c3cccs3)sc2n1)c1ccc(F)cc1	x	x	x	0.5%	2.0%	x
CC1CCCCC1NC(=S)NC(=O)c1cccs1 (stereo unspecified)	-2.8%	-19.7%	-11.7%	-8.5%	22.4µM*	1.3%
O=C1[C@@H]2C(c3cccnc3)=NO[C@@H]2C(=O)N1c1ccc(Br)cc1	-5.6%	22.4µM*	3.7%	-16.6%	3.55µM*	-5.8%
COc1ccccc1Oc1nc2c(c(=O)n(Cc3ccccc3F)c(=O)n2C)n1C	-5.3%	-1.7%	-35.2%	-15.1%	2.82µM*	-4.3%
CN1CCc2c(sc(NC(=O)c3ccc(S(=O)(=O)N4CCCCCC4)cc3)c2C(N)=O)C1	0.1%	-2.4%	-8.6%	-1.0%	-21.9%	-2.8%
O=C(Nc1cccc(C(=O)O)c1)/C(=C\c1ccco1)NC(=O)c1ccc(Br)o1	0.5%	2.3%	1.2%	u	50.1µM*	-3.2%
CCCCn1c(SCC(=O)NCc2ccco2)nc2cc(S(N)(=O)=O)ccc21	10.2%	-10.0%	7.4%	-9.9%	50.1µM*	8.3%
O=C1NC(=O)/C(=C/c2ccc(-c3cc(C(=O)O)ccc3Cl)o2)S1	1.5%	9.0%	4.1%	-15.9%	-25.5%	-17.2%
COc1ccc(N2CCN(C(=O)c3ccc(C)c(NC(=O)c4ccco4)c3)CC2)cc1	0.1%	-17.3%	15.6%	-5.7%	1.78µM*	0.4%

From PubChem
